Test [1] is described as follows: small molecules captured by biotinylated probe aFSTL3 – biochemical, small-molecule microarray, fluorescence 635/667, stem cell growth factor project, primary screen (AID 1064).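 Also: measures binding of the biotinylated anti-FSTL3 antibody to printed compounds.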 To be noted: higher = more signal.
The nature of test [2]: binders from COS7 lysate, DM2A8 probe, primary screen, torsin A project, cell lysate, small-molecule microarray, fluorescence 635/667 (AID 1065). The following applies: higher = more signal, COS7 lysate expressing mutant human TOR1A.
Test [3] can be described thus: small molecules captured by biotinylated probe aFGF2 – biochemical, small-molecule microarray, fluorescence 635/667, stem cell growth factor project, primary screen (AID 1067).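 Also: measures binding of biotinylated aFGF2 protein to printed compounds on slides; z-score merges feature fluorescence and signal-to-noise across triplicate slides.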 To be noted: higher = more signal.
Test [4] in a line: small molecules captured by biotinylated probe aFGF10 – biochemical, small-molecule microarray, fluorescence 635/667, stem cell growth factor project, primary screen (AID 1071).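 Also: score merges 667 nm spot intensity and signal to noise from triplicate slides.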 The following applies: higher = more signal.
Test [5] has as its target Neurogenic locus notch homolog protein 2 (Homo sapiens) (UniProt Q04721). The test is described as follows: small molecules binding Notch2 protein – biochemical, small-molecule microarray, 635 nm fluorescence, stem cell growth factors, primary screen (AID 1073). The following applies: higher = more signal.
In test [6] the target is Pro-neuregulin-1, membrane-bound isoform (Homo sapiens) (UniProt Q02297). Nature of the test: small molecules binding neuregulin-1 protein – biochemical, small-molecule microarray, fluorescence 635/667, psychiatric disease protein project, primary screen (AID 1075).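 Also: score combines 667 nm spot fluorescence with signal to noise.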 The following applies: NRG1 binding, 635 nm fluorescence, higher = more signal.
In test [7] the test system is Neuregulin-1 EGF-like domain. The test is described as follows: small molecules binding NRG1 EGF domain – biochemical, small-molecule microarray, 635 nm fluorescence, primary screen (AID 1081).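 Also: binding of the protein to compounds printed on small-molecule microarray slides.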 The following applies: higher = more signal.
A short description of test [8]: FRG1 expression reporter modulators in myotubes – cell-based, C2C12 myotubes, firefly/Renilla luciferase, luminescence, FRG1 inhibition for FSHD, primary screen (AID 1084). The following applies: FRG1 promoter luciferase, higher = more signal, called active from +8 up or from −8 down.
Test [9] in a line: small molecules captured by biotinylated probe aFST – biochemical, small-molecule microarray, fluorescence 635/667, stem cell growth factor project, primary screen (AID 1086).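 Also: score merges 667 nm fluorescence with signal-to-noise of each printed compound spot.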 To be noted: higher = more signal.
Test [10] in a line: binders of probe aHhip on microarray, primary screen, stem cell growth factor project, biochemical, small-molecule microarray, fluorescence 635/667 (AID 1087).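 Also: score merges spot fluorescence at 667nm with spot signal to noise ratio.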 The following applies: higher = more signal.
In test [11] the test system is PRMT1 (protein arginine N-methyltransferase 1). Nature of the test: small molecules binding arginine methyltransferase PRMT1 – biochemical, small-molecule microarray, 635 nm fluorescence, primary screen (AID 1088).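 Also: binding of Prmt1 protein to compounds spotted on small-molecule microarray slides.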 To be noted: higher = more signal.
Test [12] in a line: growth effects on S. cerevisiae YJM789 – YJM789 clinical isolate, OD600, 24 h, basal, primary screen (AID 1089).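 Also: growth of clinical yeast isolate S. cerevisiae YJM 789 seeded 1000 cells per well; test concentration not given here.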 To be noted: higher = more signal, called active from +8 up or from −8 down.
The nature of test [13]: S. pombe growth modifiers, basal conditions – strain 972, OD600, 24 h, no modulator, primary screen (AID 1090).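 Also: basal condition with compound alone and no growth modifier present; test concentration not given here.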 The following applies: S. pombe 972 growth, higher = more signal, called active from +8 up or from −8 down.
A short description of test [14]: budding yeast growth modifiers under rapamycin – strain BY4716, OD600, 96 h, primary screen (AID 1091). Also: test concentration not given here. To be noted: S. cerevisiae BY4716 + rapamycin, higher = more signal, called active from +8 up or from −8 down.
In test [15] the target is Torsin-1A-interacting protein 2 (Homo sapiens) (UniProt Q8NFQ8). Nature of the test: small molecules binding lysate-expressed LULL1 – cell lysate, human LULL1 lysate, 635/667 nm fluorescence, primary screen (AID 1092).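 Also: probe is lysate of COS7 cells overexpressing human LULL1; score merges per-feature 667 nm fluorescence with signal-to-noise.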 The following applies: small-molecule microarray, hLULL1 lysate binding, 635 nm fluorescence; higher = more signal.
Test [16] can be described thus: optical density change of DRC41 E. coli – strain DRC41, OD650, 24 h, E. coli filamentation project, primary screen (AID 1093).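 Also: MC1000 strain lacking acrAB efflux and sulA so SOS filamentation is blocked; test concentration not given here.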 The following applies: E. coli DRC41 growth, higher = more signal, called active from +8 up or from −8 down.
The nature of test [17]: probe aLefty2 binding to arrayed compounds – biochemical, biotinylated probe, 635/667 nm fluorescence, primary screen (AID 1094).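 Also: score merges spot fluorescence near 667 nm with spot signal-to-noise ratio.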 The following applies: small-molecule microarray, higher = more signal.
In test [18] the test system is Noggin (protein binding on small-molecule microarray). Nature of the test: small molecules binding Noggin protein – biochemical, 635/667 nm fluorescence, primary screen (AID 1095).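 Also: score merges 667 nm feature fluorescence with signal to noise over triplicate slides.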 The following applies: 635 nm fluorescence, higher = more signal.
Test [19] addresses Neurogenic locus notch homolog protein 3 (Homo sapiens) (UniProt Q9UM47). Nature of the test: small molecules binding NOTCH3 protein – biochemical, 635/667 nm fluorescence, primary screen (AID 1096). To be noted: small-molecule microarray, 635 nm fluorescence, higher = more signal.
The nature of test [20]: probe aEGFR binding to arrayed compounds – biochemical, biotinylated probe, 635/667 nm fluorescence, primary screen (AID 1097).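 Also: probe is a biotinylated anti-EGFR antibody binding compounds printed on slides; score combines fluorescence near 667 nm and signal to noise of each spot.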 To be noted: small-molecule microarray, higher = more signal.

The source made the active and inactive calls.

The record followed here is PubChem BioAssay.

Chain of Neurogenic locus notch homolog protein 3 (Homo sapiens) (Q9UM47 whole entry, looked up): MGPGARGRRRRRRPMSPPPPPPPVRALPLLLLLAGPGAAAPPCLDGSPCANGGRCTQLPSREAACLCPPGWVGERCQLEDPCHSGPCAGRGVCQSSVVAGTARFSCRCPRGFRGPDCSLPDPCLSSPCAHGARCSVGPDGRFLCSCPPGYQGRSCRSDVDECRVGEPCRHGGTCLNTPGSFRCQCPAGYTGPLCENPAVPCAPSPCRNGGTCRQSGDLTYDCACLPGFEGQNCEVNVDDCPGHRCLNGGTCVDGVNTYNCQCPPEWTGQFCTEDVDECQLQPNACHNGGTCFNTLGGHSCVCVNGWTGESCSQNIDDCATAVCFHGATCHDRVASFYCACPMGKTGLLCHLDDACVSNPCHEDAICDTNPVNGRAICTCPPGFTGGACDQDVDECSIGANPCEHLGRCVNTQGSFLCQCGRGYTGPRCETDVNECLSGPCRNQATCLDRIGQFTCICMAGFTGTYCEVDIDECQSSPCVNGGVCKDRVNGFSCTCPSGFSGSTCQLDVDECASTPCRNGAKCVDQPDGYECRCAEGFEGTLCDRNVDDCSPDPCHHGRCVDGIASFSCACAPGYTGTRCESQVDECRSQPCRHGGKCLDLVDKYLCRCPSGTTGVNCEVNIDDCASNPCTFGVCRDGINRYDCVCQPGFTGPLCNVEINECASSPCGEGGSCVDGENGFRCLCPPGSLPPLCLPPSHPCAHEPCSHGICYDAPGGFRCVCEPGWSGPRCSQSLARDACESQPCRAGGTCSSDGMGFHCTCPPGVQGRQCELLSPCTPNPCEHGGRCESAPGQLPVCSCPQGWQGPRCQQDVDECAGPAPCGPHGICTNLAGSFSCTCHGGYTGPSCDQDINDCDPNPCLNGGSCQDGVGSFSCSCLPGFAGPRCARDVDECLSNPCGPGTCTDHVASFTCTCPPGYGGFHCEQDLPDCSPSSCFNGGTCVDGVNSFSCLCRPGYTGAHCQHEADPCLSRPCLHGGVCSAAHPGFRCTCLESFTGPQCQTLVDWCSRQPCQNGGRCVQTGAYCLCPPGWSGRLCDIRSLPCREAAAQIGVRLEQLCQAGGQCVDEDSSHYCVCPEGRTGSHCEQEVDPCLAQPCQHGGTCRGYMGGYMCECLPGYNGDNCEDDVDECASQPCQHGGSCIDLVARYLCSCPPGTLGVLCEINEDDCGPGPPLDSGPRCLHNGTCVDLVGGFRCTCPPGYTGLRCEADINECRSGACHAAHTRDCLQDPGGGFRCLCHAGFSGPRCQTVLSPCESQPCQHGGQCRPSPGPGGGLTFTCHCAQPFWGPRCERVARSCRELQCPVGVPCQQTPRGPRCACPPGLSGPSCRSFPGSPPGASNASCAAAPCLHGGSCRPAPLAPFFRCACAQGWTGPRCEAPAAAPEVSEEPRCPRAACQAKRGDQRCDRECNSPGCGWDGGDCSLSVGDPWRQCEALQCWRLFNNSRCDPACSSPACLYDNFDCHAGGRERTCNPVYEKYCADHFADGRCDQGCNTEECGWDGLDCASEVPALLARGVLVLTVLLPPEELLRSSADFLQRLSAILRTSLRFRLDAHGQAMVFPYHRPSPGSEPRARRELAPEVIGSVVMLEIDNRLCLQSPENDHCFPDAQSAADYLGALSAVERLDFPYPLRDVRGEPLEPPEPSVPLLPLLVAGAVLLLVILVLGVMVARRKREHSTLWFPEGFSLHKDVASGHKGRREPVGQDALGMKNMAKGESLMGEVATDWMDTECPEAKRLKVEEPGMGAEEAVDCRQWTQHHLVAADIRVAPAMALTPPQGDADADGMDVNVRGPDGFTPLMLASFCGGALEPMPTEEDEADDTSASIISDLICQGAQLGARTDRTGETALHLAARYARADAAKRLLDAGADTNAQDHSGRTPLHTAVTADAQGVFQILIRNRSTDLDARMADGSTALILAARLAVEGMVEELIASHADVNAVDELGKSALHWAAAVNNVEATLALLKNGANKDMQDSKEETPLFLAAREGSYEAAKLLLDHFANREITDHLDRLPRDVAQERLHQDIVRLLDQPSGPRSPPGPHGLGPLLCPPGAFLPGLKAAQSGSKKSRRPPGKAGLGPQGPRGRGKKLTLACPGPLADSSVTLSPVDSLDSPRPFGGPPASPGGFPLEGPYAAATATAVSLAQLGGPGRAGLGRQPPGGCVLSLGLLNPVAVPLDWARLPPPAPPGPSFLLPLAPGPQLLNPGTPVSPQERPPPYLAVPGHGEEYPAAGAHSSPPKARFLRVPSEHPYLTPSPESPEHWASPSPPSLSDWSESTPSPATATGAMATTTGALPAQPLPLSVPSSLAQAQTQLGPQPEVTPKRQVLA
Chain of Torsin-1A-interacting protein 2 (Homo sapiens) (Q8NFQ8 whole entry, looked up): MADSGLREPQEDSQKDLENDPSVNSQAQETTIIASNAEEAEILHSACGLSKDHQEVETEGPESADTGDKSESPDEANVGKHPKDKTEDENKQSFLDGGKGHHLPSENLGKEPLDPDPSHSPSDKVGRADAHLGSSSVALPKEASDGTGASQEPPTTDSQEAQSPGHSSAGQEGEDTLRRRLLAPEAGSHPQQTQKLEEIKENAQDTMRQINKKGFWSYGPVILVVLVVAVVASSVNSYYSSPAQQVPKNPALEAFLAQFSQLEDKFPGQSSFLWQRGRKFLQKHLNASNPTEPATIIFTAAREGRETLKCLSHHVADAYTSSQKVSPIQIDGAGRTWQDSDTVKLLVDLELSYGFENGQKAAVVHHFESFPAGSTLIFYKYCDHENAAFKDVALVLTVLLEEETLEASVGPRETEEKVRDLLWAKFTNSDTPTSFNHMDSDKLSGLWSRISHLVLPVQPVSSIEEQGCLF
Chain of Pro-neuregulin-1, membrane-bound isoform (Homo sapiens) (Q02297 whole entry, looked up, the tested form may be a part, canonical isoform): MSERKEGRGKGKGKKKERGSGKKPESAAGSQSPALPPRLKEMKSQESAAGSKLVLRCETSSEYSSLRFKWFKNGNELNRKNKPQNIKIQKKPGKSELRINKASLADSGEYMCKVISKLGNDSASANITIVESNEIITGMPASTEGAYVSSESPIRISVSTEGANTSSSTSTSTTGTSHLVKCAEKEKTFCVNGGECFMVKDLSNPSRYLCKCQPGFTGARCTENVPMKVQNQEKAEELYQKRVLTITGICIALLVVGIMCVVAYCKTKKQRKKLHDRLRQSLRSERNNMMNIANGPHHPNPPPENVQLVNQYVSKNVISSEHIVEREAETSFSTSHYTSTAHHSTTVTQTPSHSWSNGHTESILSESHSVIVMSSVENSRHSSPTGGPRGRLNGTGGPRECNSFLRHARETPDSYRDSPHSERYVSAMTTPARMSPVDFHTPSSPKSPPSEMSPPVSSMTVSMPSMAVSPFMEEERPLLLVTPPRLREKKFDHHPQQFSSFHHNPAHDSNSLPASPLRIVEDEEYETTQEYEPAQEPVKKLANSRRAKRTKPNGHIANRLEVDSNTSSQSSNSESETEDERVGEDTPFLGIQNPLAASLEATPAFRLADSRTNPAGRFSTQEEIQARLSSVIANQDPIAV

In the case of `COC(=O)[C@@H]1CC[C@H](C)[C@@H](c2ccc(C)cc2)N1C(=O)c1ccc(C=NO[C@@H](C)c2cc(-c3c(C)cc(C)cc3C)no2)cc1`, the composite z-score in test [1] was -0.4; in [2], 0.58; in [3], -0.166; in test [4], 0.219; in [5], 0.239; in [6], 0.0688. For the same compound, the composite z-score is 0.38 in test [7]; 0.188 in test [9]; -0.0237 in test [10]; 1.05 in [11]; 0.919 in [15]; -0.0727 in test [17]. Also, the composite z-score in test [18] was 0.3; in test [19], 0.35; in test [20], -0.165. For the same compound, the z-score is -1.21 (inactive) in test [8]; -0.0984 (inactive) in test [12]; 0.358 (inactive) in [13]; 0.612 (inactive) in [14]; 0.328 (inactive) in [16].
With `O=C1C[C@@H](O)[C@@H](O)[C@@H]2[C@@H]3C(=O)N(c4ccc(F)cc4F)C(=O)[C@@H]3CC[C@H]12`, the composite z-score in [1] was -0.517; in test [2], 0.248; in [3], -0.1; in [4], 0.648; in test [5] it was 0.601; in test [6] it was 0.0794. Besides, the composite z-score in [7] is 0.354; in test [9], 0.201; in [10] it was 0.0373; in test [11], 0.599; in [15], 0.734; in [17], -0.0782. The values for the composite z-score in test [18], in test [19] and in test [20] were 0.43, 0.6 and -0.0695, respectively. Besides, the z-score in test [8] was -0.536 (inactive); in test [12] it was -0.175 (inactive); in test [13] it was -0.177 (inactive); in [14], -0.147 (inactive); in test [16], 0.124 (inactive).
On to `CCOC(=O)CCN1C(=O)[C@H]2[C@H]3[C@H](O)[C@H](O)CC(=NO[C@@H]4O[C@H](CO)[C@@H](O)[C@H](O)[C@H]4O)[C@H]3CC[C@H]2C1=O`, for which the composite z-score in test [1] is -0.379; in [2], 0.508; in test [3], 0.0395; in test [4], 0.232; in test [5] it was 0.44; in [6] it was 0.0332. Moreover, the composite z-score in test [7] is 0.569; in [9] it was 0.857; in test [10] it was -0.195; in test [11] it was -0.145; in test [15], 0.211; in [17] it was 0.0008. The composite z-score in test [18] is 0.404; in test [19], 0.195; in test [20], -0.115. Further, the z-score in [8] is 0.261 (inactive); in [12], -0.703 (inactive); in [13], 0.354 (inactive); in [14], -0.387 (inactive); in test [16] it was 0.389 (inactive).
In the case of `COC(=O)CC=C[C@@H](C)[C@@H](C=NOC[C@@H](O)COCc1ccco1)OC`, the composite z-score is -0.663 in [1]; 2.07 in test [2]; -0.225 in [3]; -0.813 in test [4]; -1.05 in [5]; -0.209 in test [6]. The composite z-score is 0.532 in [7]; -0.466 in test [9]; -0.164 in test [10]; 0.302 in test [11]; 0.378 in test [15]; -0.336 in test [17]. The figures for the composite z-score in [18], in test [19] and in test [20] were 1.49, -0.456 and -0.132, respectively. The z-score is 0.103 (inactive) in test [8]; -0.0605 (inactive) in test [12]; -0.543 (inactive) in [13]; 0.225 (inactive) in test [14]; -0.255 (inactive) in [16].
Take `CON=C(C)CCN1CCCc2nc(C)c(C)cc21`: the composite z-score in test [1] was -0.411; in test [2] it was -0.205; in test [3] it was -0.0266; in [4], 0.28; in test [5], 0.512; in test [6] it was 0.397. In addition, the composite z-score in test [7] is 0.908; in test [9], 0.192; in test [10], 0.12; in test [11] it was 1.43; in test [15] it was 1.92; in [17], -0.0179. Also, the values for the composite z-score in test [18], in [19] and in test [20] were 0.513, 0.632 and 0.0376, respectively. Besides, the z-score in test [8] was 0.885 (inactive); in test [12] it was -0.596 (inactive); in test [13], -0.837 (inactive); in test [14], 0.0921 (inactive); in test [16], 0.0129 (inactive).
